# Assay results: PubChem BioAssay (NCI)
# Compounds without any hit were thinned out: in the full panel of roughly 79,000, 15% have a hit. Unmarked numbers belong to inactive results. Active and inactive are the calls of the source. Cut-off read from the data, not from the text of the source: active = growth inhibition above about 70%; inactive = the rest.
# Columns and labels:
# [1] = NCI Yeast Anticancer Drug Screen. Data for the rad50 strain (AID 155);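 note: 0% = growth of vehicle-only cultures of the same strain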; conditions: S. cerevisiae rad50 strain growth inhibition; at 50.0 µM; stronger effect = higher value
# Method in brief: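 Vehicle-treated cultures provide the reference for the growth inhibition reported for compound-exposed, repair-deficient yeast.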
# [2] = NCI Yeast Anticancer Drug Screen. Data for the mec2-1 strain (AID 157); conditions: S. cerevisiae mec2-1 strain, at 50.0 µM, stronger effect = higher value
# Method in brief: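 Compounds were applied to mec2-1 yeast cells. Their growth was then compared with that of vehicle-treated cultures to give growth inhibition.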
# [3] = NCI Yeast Anticancer Drug Screen. Data for the sgs1 mgt1 strain (AID 161);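 note: 0% = growth of cultures given vehicle only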; conditions: S. cerevisiae sgs1 mgt1 strain, at 50.0 µM, stronger effect = higher value
# Method in brief: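 Growth of a repair-deficient yeast mutant was monitored after compound treatment and expressed as inhibition relative to vehicle-treated cultures.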
# [4] = NCI Yeast Anticancer Drug Screen. Data for the cln2 rad14 strain (AID 165);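 note: 0% = growth equal to vehicle treated cultures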; conditions: S. cerevisiae cln2 rad14 strain, at 50.0 µM, stronger effect = higher value
# Method in brief: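 Strain: cln2 rad14 yeast, altered in cell cycle control and DNA damage repair. Read-out: growth inhibition vs vehicle.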
# [5] = NCI Yeast Anticancer Drug Screen. Data for the bub3 strain (AID 167); conditions: S. cerevisiae bub3 mutant strain, at 50.0 µM, stronger effect = higher value
# Method in brief: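 Mutant yeast screening strain plus compound; vehicle-treated cultures serve as the 0% inhibition reference.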
# [6] = NCI Yeast Anticancer Drug Screen. Data for the mlh1 rad18 strain (AID 175); conditions: S. cerevisiae mlh1 rad18 strain growth inhibition; at 50.0 µM; stronger effect = higher value
# Method in brief: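 A repair-deficient yeast strain is exposed to test compound, and growth is scored relative to vehicle-treated controls.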
SMILES,growth inhibition [1],growth inhibition [2],growth inhibition [3],growth inhibition [4],growth inhibition [5],growth inhibition [6]
Brc1ccc2c[n+]3ccccc3cc2c1,11.9%,7.35%,12%,-31.9%,24.2%,9.4%
Cc1nc(N)nc2c1ncn2CCO,14.6%,16.1%,9.6%,-4.25%,24.9%,9.85%
NNC(=O)CNc1cccc(Br)c1,-16.1%,-24.6%,-6.1%,16.9%,-32.4%,-11.4%
O=C(NC(O)C(=O)O)c1ccc(Cl)cc1 (configuration not stated),-10.9%,-10.9%,-6.2%,17.3%,-6.4%,-27.9%
N#CCCN(C1=NN(C(=O)CC(=O)Nc2cccc(Cl)c2)C(c2ccccc2)C1)c1ccccc1Cl (configuration not stated),8.2%,-28.8%,-16.1%,11.5%,-14.9%,-30.9%
CC(C)N=C(NC#N)NS(=O)(=O)c1cnccc1Nc1ccc(Cl)cc1,-11.1%,18.8%,-13%,-1.9%,-18.1%,24.8%
COc1ccc(C2=CN(S(=O)(=O)c3ccc(C)cc3)CCc3ccccc32)cc1,-31.4%,-10.9%,-31.8%,-59.8%,-6.6%,-23.7%
O=C(Nc1cccc([N+](=O)[O-])c1)C(=O)C(C(=O)c1ccccc1F)C1OC(=O)C2C=CC=CC21 (configuration not stated),5.5%,15.9%,16.1%,11.7%,-32.9%,-19.9%
COc1ccc(-c2cc(=O)c3cc(C)c(C)c(C#N)c3o2)cc1,-25.9%,-29.6%,-35.8%,-17.5%,-29.9%,-37.5%
CC(=O)OC1CC[C@@]2(C)C(C1)CC(OC(C)=O)[C@@H]1C2CC(OC(C)=O)[C@]2(C)C(C(C)CC=C(c3ccc(Cl)cc3)c3ccc(Cl)cc3)CCC12 (some centres not stated),0.4%,2.8%,3.05%,11.1%,20.5%,5%
CCOC(CNCc1ccc(OC)cc1)OCC,-0.25%,-3.1%,4%,-2.05%,22.4%,7.6%
COC(=O)C1CC23CCCC12CC3 (configuration not stated),21.6%,-1.25%,2.3%,-66.7%,8.05%,-7.05%
Cc1cc(N2CCCCC2)nc2ccccc12,4.95%,-4.4%,-18.6%,-3.9%,-1.85%,9.25%
C=C1C(=O)O[C@H]2C[C@@H]1C(=O)CC(C)CCCC(C)=CCC[C@@]2(C)O (some centres not stated),24.4%,7.65%,15.2%,11.2%,-0.1%,-49.4%
O=C(N/C(=C\c1cc(Cl)ccc1Cl)c1nc2ccccc2[nH]1)c1ccccc1,50.2%,8.65%,31.9%,25%,43.9%,42.3%
CC(=O)c1cccc(NC(=O)Oc2ccc(F)cc2Cl)c1,-2.3%,29.1%,18.8%,-13.6%,12.9%,-1.8%
O=C1CC(c2ccccc2)C(c2ccccc2)C1C(=O)OCCc1ccccc1 (configuration not stated),36%,2.85%,2.45%,1.5%,-16.9%,1.3%
Nc1ccc2nnn(OC3CCCC3)c2c1,40.2%,13.9%,3.55%,9.4%,-4.05%,0.4%
Oc1cc(O)c(Cl)cc1Cl,15.4%,-4.25%,-22.8%,-2.95%,-12.3%,23.3%
N/N=C/c1cccn1-c1ccccc1Cl,33.8%,15.3%,26.9%,0.35%,28.2%,14.8%
COC(=O)CC(C)(O)CCCC(C)C (configuration not stated),11.2%,-5.15%,16.9%,-17.9%,3.9%,-14.2%

SMILES,growth inhibition [1],growth inhibition [2],growth inhibition [3],growth inhibition [4],growth inhibition [5],growth inhibition [6]
NC(=S)SCCC(=O)N1CCCC1,-1.25%,-10.1%,-9.55%,-19.6%,-7.35%,-1.7%
CCN(CC)CCCNc1ncnc2onc(C)c12,15.3%,15.2%,2.2%,6.15%,1.45%,-9.3%
O=C(O)C(=O)NCc1cnccn1,10.9%,-8.25%,-3.65%,-29.6%,11.9%,-19.1%
CN1CCN(Cc2cc(C(C)(C)C)cc(-c3ccccc3)c2O)CC1,39.4%,-25.1%,6.9%,6.45%,8%,25.6%
O=[N+]([O-])c1ccc(CS(=O)(=O)c2ccccc2)o1,21.4%,-1.45%,24.5%,-15.9%,1.15%,4.6%
Cc1cccc2nc(-c3ccccn3)n(CCc3ccncc3)c12,98.8% (active),99.2% (active),99.2% (active),98.1% (active),98.8% (active),98.7% (active)
CN=NNc1ccccc1,-1.4%,6.75%,-6.45%,-29.2%,14.8%,-6.4%
CC(C)(Nc1nc2c(ncn2C2OC(CO)C(O)C2O)c(=O)[nH]1)P(=O)(O)O (configuration not stated),4.4%,-0.4%,17%,11.1%,-5.4%,2.9%
O=P(OC1=NCCN1Cc1ccccc1)(OC1=NCCN1Cc1ccccc1)N1CC1,16.9%,5.6%,21.7%,32.4%,3.75%,-6.2%
CC1(C)CCC2(CO)C(=C3C=CC4C5(C)CCC(O)C(C)(CO)C5CCC4(C)C3(C)CC2O)C1 (configuration not stated),0.45%,-31.8%,-0.75%,-3.35%,-9.5%,11.4%
Cc1ccc(S(=O)(=O)Nc2ccc([N+](=O)[O-])cc2[N+](=O)[O-])cc1,17.5%,15.3%,-1.65%,9.85%,1.15%,17.8%
Nc1nc(N)c(N2CCN(Cc3ccccc3)CC2)c(Cl)n1,30.1%,10.8%,33.1%,18.9%,18.3%,27.4%
Cc1cc(NS(=O)(=O)c2ccc(Nc3c4ccccc4nc4c(C(=O)NCCN(C)C)ccc(Cl)c34)cc2)no1,-9.25%,17.1%,-2.4%,6.1%,-3.25%,63.5%
CC(CCC(=O)O)[C@H]1CCC2[C@H]3C(CC(=O)[C@@]21C)[C@@]1(C)CCC(O)C[C@H]1C[C@@H]3O (some centres not stated),-7.75%,-7.7%,5.9%,-29.4%,-17.1%,-11.7%
CCCCCCOC(=O)CCCCCC1CCCCC1,3.15%,-6.5%,2.3%,-77.4%,-6.05%,-6.55%
O=C(O)c1cc(/C=C/c2ccccc2)ccc1[N+](=O)[O-],-11.2%,25.5%,7.5%,-33.6%,-5.8%,-3.1%
C#CC(CCC)NC(C)(C)C (configuration not stated),31.7%,-13.9%,7.35%,-10.8%,1.95%,21.3%
COc1ccc(-c2nc(-c3cc4ccccc4oc3=O)cs2)cc1,13.1%,13.6%,-12.1%,7.7%,-18.4%,-35.1%
COC(O)C(=O)c1c2c(cc3c1CCC3)CCC2 (configuration not stated),29.1%,45.8%,39.3%,12.3%,21.1%,21%
CCCCCCC(C)C(C#N)C(=O)OCC (configuration not stated),-11.8%,-11.8%,-26.1%,-4.15%,-16.6%,-14.3%
CN(C)c1ccc(/C=N/NS(=O)(=O)c2ccc(N)cc2)cc1,-4.4%,-9.95%,18.8%,-3.45%,-32.2%,-12.6%
